Experimental data from PubChem BioAssay AID624173 (National Center for Advancing Translational Sciences (NCATS), 2012).
Hit rate of the full screen: of about 410,000 compounds, about 490 (0.12%) were called active. Roughly 1% stayed inconclusive and do not appear here. For the sample, actives were picked, then their nearest neighbours and some compounds at random. Unmarked numbers belong to inactive results. Calls follow the shape of the dose curve; as a rule, active = well fitted inhibition curve with a large enough effect; inconclusive = small, poorly fitted or top-dose-only effect; inactive = flat fitted curve, though single readings scatter.

target: pyruvate kinase (Trypanosoma brucei) (UniProt Q57TT1); assay: qHTS of Trypanosoma Brucei Inhibitors; details: TbPYK enzyme, Kinase-Glo Plus ATP luminescence, 45 min; series mostly up to 76.8 µM; activity, negative = inhibition: at the top concentration; also: nearly all actives have a fitted effect of over 50% in size
Text: Members of the Trypanosomatidae family of parasitic protozoans cause a spectrum of diseases throughout the tropical and subtropical world. Sleeping sickness, caused by two subspecies of Trypanosoma brucei, is endemic to areas of sub-Saharan Africa, while Chagas' disease, a manifestation of Trypanosoma cruzi infection, is prevalent throughout Central and South America. In addition, many species of Leishmania are responsible for a range of cutaneous and visceral diseases, causing ulcers, destructive lesions and kalaazar, a lethal infection of the viscera. These diseases cause severe public health and economic burdens on populations that are often already caught in a tragic cycle of poverty, poor nutrition and disease. Collectively, parasites of the trypanosomatid family infect 30 million people worldwide (~500 million live in endemic areas), and account for ~130K deaths annually. Existing treatments have developed little in the past 50 years, and suffer from toxicity, poor efficacy and resistance; the goal of this project is to develop lead drugs that will be suitable for entry into pre-clinical trials.
Glycolysis in axenically cultured T. cruzi, representing the intracellular pathogenic stage, is also essential for these parasites. {Engel, 1987} This project aims to discover and optimize selective inhibitors of the glycolytic enzyme pyruvate kinase (PYK) from Trypanosoma brucei, the parasite that causes sleeping sickness. […] Trypanosomatid PYKs show significant differences from their human counterparts including only 47-50% sequence identity and different allosteric and activation properties.{Callens, 1992} To this end, a qHTS was done against the MLSMR to discover inhibitors.
NIH Molecular Libraries Probe Production Network [MLPCN]
NIH Chemical Genomics Center [NCGC]
PI Name: Malcolm Walkinshaw, University of Edinburgh
2 uL of TbPYK/substrate buffer (columns 1-3, 5-48) are dispensed into Greiner white solid bottom 1536-well assay plates; column 4 receives only TEA buffer as 0x TbPYK controls. Compounds are then transferred via Kalypsys pin tool equipped with 1536-pin array (10 nL slotted pins, V&P Scientific, San Diego, CA). Following addition of compound, 2 uL of ADP (130 uM final concentration, all columns) is added to initiate the reaction. The plates are then incubated at room temperature for 45 minutes. Kinase-Glo Plus reagent is added (3 uL) and plates incubated for 10 minutes, before being transferred to a ViewLux high-throughput CCD imager (PerkinElmer) wherein single end-point measurements of luminescence are acquired using a clear filter. All reagents are diluted in an assay buffer consisting of 50 mM TEA (pH 7.2), 100 mM KCl, 10 mM MgCl2, 0.05% BSA and 0.01% Tween-20.
All screening operations will be performed on a fully integrated robotic system (Kalypsys, San Diego, CA) containing one RX-130 and two RX-90 anthropomorphic robotic arms (Staeubli, Duncan, SC). Library plates will be screened starting from the lowest and proceeding to the highest concentration. Vehicle-only plates, with DMSO being pin-transferred to columns 5-48, will be inserted uniformly at the beginning and the end of each library in order to monitor and record any shifts in the background, which can be affected by reagent dispensers or loss in enzyme activity over time. Screening data will be corrected, normalized, and concentration-effect relationships will be derived by using publicly-available curve fitting algorithms developed in-house (http://ncgc.nih.gov/pub/openhts).
Potency is read from the fitted curve at half-maximal effect.

SMILES | activity, negative = inhibition | Potency
CCCCCCCCCc1ccc(OCCOCCOCCOCCOCCOCCOCCOCCOCCO)cc1 | -7.24% | 
O=C(c1ccncc1)N1CCC2(CCCN(C(c3ccccc3)c3ccccc3)C2)CC1 | 0% | 
CC(C)NC(=O)N1CCCC2(CCN(C(=O)c3cccn3C)CC2)C1 | -0.138% | 
c1ccc(CN2CC[C@@]3(CCCNC3)C2)cc1 | 1.4% | 
Oc1ccc(Cl)c2c1CCC2 | -1.73% | 
CC(C)NC(=O)N1CCC2(CC1)CCN(C(=O)c1cccn1C)CC2 | 1.85% | 
COc1cc(OC)c(-n2cc(-c3ccc(Cl)cc3)[nH]c2=O)cc1Cl | 1.38% | 
O=C(c1cc(C(F)(F)F)cc(C(F)(F)F)c1)N1CCC2(CCCN(c3ccccn3)C2)CC1 | 4.85% | 
c1ccc2sc(SNC3CCCCC3)nc2c1 | -21.1% | 
NC(=O)C(=O)N/N=C/c1ccc([N+](=O)[O-])o1 | 0.18% | 
CC1(C)OC[C@@H](COC(=O)CCc2ccc(OC[C@@H](O)CNCCNC(=O)N3CCOCC3)cc2)O1 |  | inactive
COc1cccc(Cn2c(=O)c(C)nc3cnc(Oc4ccccc4)nc32)c1 | -10.8% | 
O=C(c1ncn2c1c(=O)[nH]c1ccccc12)N1CCc2ccccc2C1 | -0.741% | 
COc1ccc(-n2c(=O)c(-c3cn(C)c4ccccc34)nc3cnc(OC)nc32)cc1 | 6.7% | 
CNC(C)[C@@H](O)c1ccccc1 (some centres not stated) | 2.95% | 
CCC[C@H]1C(=O)N2C(N(C)C)=Nc3ccc(C)cc3N2C1=O | 0.389% [at 33.2 µM] | 
CC(C)NC(=O)N1CC[C@@]2(CCCN(C(=O)c3cccc(F)c3)C2)C1 | 5.23% | 
CC(C)(O)c1ccccc1CC[C@H](SCC1(CC(=O)O)CC1)c1cccc(/C=C/c2ccc3ccc(Cl)cc3n2)c1 | 10.6% | 
COc1ccc(NC(=O)N2CC3(CCN(C(=O)c4cccn4C)CC3)C2)cc1 | 5.66% | 
N#Cc1ccc(CN2CCCC3(CCN(C(=O)c4ccco4)CC3)C2)cc1 | 5.2% | 
COc1cc2c(cc1OC)CC(=O)N(CCCN(C)C[C@H]1Cc3cc(OC)c(OC)cc31)CC2 | 5.47% | 

SMILES | activity, negative = inhibition | Potency
CCC(=O)N1CCc2cc(Br)cc(S(=O)(=O)Nc3ccc(C)cc3C)c21 | 1.76% | 
COc1ccc(-c2nc3cnc(Oc4ccccc4)nc3n(Cc3cccs3)c2=O)cc1 | 1.2% | 
Cc1nc2cnc(N3CCNCC3)nc2n(Cc2ccc(F)cc2)c1=O | -7.19% | 
CCC1(c2ccccc2)C(=O)NC(=O)N(C)C1=O (configuration not stated) | 5.1% | 
CO/N=C(\C(=O)N[C@@H]1C(=O)N2C(C(=O)O)=C(Cn3nnc(C)n3)CS[C@H]12)c1csc(N)n1 | -4.72% | 
CC(=O)OC1C([N+]2(C)CCCCC2)C[C@H]2C3CC[C@H]4C[C@H](OC(C)=O)C([N+]5(C)CCCCC5)CC4(C)C3CCC12C (some centres not stated) | 2.62% | 
CCNc1ncc2nc(CCc3ccccc3)c(=O)n(-c3ccc(OC)cc3)c2n1 | -7.09% | 
O=C(c1ccco1)N1CCC2(CC1)CCN(c1ncccn1)CC2 | 5.21% | 
COc1cc([C@@H]2c3cc4c(cc3[C@@H](O[C@@H]3O[C@@H]5CO[C@@H](C)O[C@H]5[C@H](O)[C@H]3O)[C@H]3COC(=O)[C@H]23)OCO4)cc(OC)c1OP(=O)(O)O | 4.69% | 
COc1ccc(-c2nc3cnc(OC)nc3n(Cc3ccc(F)cc3)c2=O)cc1 | -5.21% | 
CCOC(=O)c1c(NC(=O)CSc2cn(CCNC(=O)c3cccc(C(F)(F)F)c3)c3ccccc23)sc2c1CCC2 | 0.688% | 
CCOc1ccc(NC(=O)CC2C(=O)N(c3cccc(OC)c3)C(=O)N2C2CCCCC2)cc1 (configuration not stated) | 3.35% | 
CC1(C)OC2CC(=O)OC[C@@]23C1CC(=O)[C@]1(C)C3CC[C@@]2(C)C(c3ccoc3)OC(=O)C3O[C@@]321 (some centres not stated) | 4.76% | 
Cc1ccc(C)c2c1cc(C)c1nnc(SCC(=O)Nc3cccc(C(=O)O)c3)n12 |  | 6.31 µM (active)
CCCCC(=O)OCC(=O)[C@H]1[C@H](C)C[C@@H]2[C@@H]3C[C@@H](F)C4=CC(=O)C=C[C@]4(C)[C@@]3(F)[C@@H](O)C[C@@]21C | -6.95% | 
O=C(c1ccco1)N1CCC2(CC1)CN(c1ncccn1)C2 | 6.02% | 
Cc1cccc([C@H](C)c2cnc[nH]2)c1C | 0% | 
C/C=C1\C2C=C(C)CC1(N)c1ccc(=O)[nH]c1C2 (configuration not stated) | -2.6% | 
COc1cc(C[C@H](C)N)c(OC)cc1Br | -1.96% [at 157 µM] | 
CCC(CCC(C)C1CCC2C3CC=C4CC(O)CC[C@@]4(C)C3CC[C@@]12C)C(C)C (some centres not stated) | 0% | 
C=CCN1CCC23c4c5ccc(O)c4O[C@H]2C(=O)CC[C@@]3(O)C1C5 (some centres not stated) | -1.68% | 

SMILES | activity, negative = inhibition | Potency
O=C(c1ccco1)N1CCC[C@@]2(CCN(Cc3nccs3)C2)C1 | -6.32% | 
O=S(O)CNc1ccc(S(=O)(=O)c2ccc(NCS(=O)O)cc2)cc1 | 9.07% | 
CC(=O)NC(=O)c1ccccc1O | -5.98% | 
O=C(Nc1cccc(F)c1)N1CCC2(CC1)CCN(S(=O)(=O)c1ccccc1)CC2 | -4.6% | 
O=C(/C=C/c1cccc(F)c1)NC1CC1 | -11.3% | 
CC1(C)NC(=O)N(CC(=O)Nc2ccc(-c3ccccc3)cc2)C1=O | -7.35% | 
C=C1C(=CC=C2CCC[C@@]3(C)[C@@H]2CC[C@H]3[C@H](C)CCCC(C)C)C[C@@H](O)C[C@@H]1O | -17.6% | 
N#Cc1cccc(-c2nc3cnc(N4CCNCC4)nc3n(C3CC3)c2=O)c1 | -13.9% | 
CS(=O)(=O)N1CCC2(CCN(c3ccncc3)CC2)CC1 | -6.52% | 
Cc1ccc(Cc2c(-c3ccco3)nc3ccc(Cl)cn23)cc1 |  | 22.4 µM (active)
CC(C)(O/N=C(\C(=O)N[C@@H]1C(=O)N2C(C(=O)[O-])=C(C[n+]3ccccc3)CS[C@@H]12)c1csc(N)n1)C(=O)O | -4.78% [at 33.2 µM] | 
CC1N=C(N)OC1c1ccccc1 (configuration not stated) | 0% [at 157 µM] | 
Cc1ccc(NC(=O)Cn2c(=O)n(-c3ccccc3)c(=O)c3c4c(sc32)CCCC4)cc1 | 8.83% | 
COc1ccc(Oc2ncc3nc(-c4ccc(F)cc4)c(=O)n(C)c3n2)cc1 | -8.28% | 
COc1ccc(C(=O)N2CCC3(CCCN(C(c4ccccc4)c4ccccc4)C3)CC2)cc1 | -16.4% | 
CC1(C)OC2CO[C@]3(COS(N)(=O)=O)OC(C)(C)OC3C2O1 (some centres not stated) | -0.562% | 
C=CCn1c(C)cc(C2=NNC(=NCC)SC2)c1C |  | 17.8 µM (active)
Cc1c(O)cc2c(c1C)O[C@](C)(CCC[C@H](C)CCC[C@H](C)CCCC(C)C)CC2 | -8.92% | 
COc1cccc(Cn2c(=O)c(-c3cc(F)cc(F)c3)nc3cnc(OC)nc32)c1 | -4.11% | 
O=C(c1csnn1)N1CCC2(CCN(Cc3nccs3)CC2)CC1 | 0.484% | 
